Several values for one entry are separate records, joined by “and”; a condition that tells them apart may be missing. Equal entries are not always repeated. Results filed as inconclusive are left out. A structure can be active in one record and inactive in another. Activity calls are given as the source filed them. Rule for the calls, unless noted: active = hit-call score of the fitted dose curve at least 0.9, where 1 is the maximum; inactive = score below 0.9.
Columns and labels:
[1] = biological target: Estrogen-related receptor gamma (Homo sapiens) (UniProt P62508); experiment: ATG_ERRg_TRANS: Attagene TRANS-FACTORIAL HepG2 Assay for human Estrogen-Related Receptor gamma (ERRg) (AID 2282977; active = hit-call score of the fitted dose curve at least 0.9, where 1 is the maximum;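 note: hits increase reporter signal over DMSO so potencies reflect activators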); details: HepG2 Attagene TRANS reporter, ERRg transactivation
In short: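 Transfect HepG2 with multiple GAL4-UAS reporter transcription units; dose chemicals 24 h; isolate RNA, reverse-transcribe with oligo(dT), PCR-amplify, label with 6-FAM, digest with HpaI; size fragments by capillary electrophoresis. DMSO serves as negative control.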

[2] = biological target: Glucocorticoid receptor (Homo sapiens) (UniProt P04150); experiment: ATG_GR_TRANS: Attagene TRANS-FACTORIAL HepG2 Assay for human Glucocorticoid Receptor (GR) (AID 2282978; active = hit-call score of the fitted dose curve at least 0.9, where 1 is the maximum;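 note: activators score as hits since higher reporter transcript over DMSO is fitted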); details: HepG2 Attagene TRANS GR reporter, mRNA transcription
In short: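 Measurement of GAL4-UAS-driven reporter mRNA in human HepG2 liver cells 24 h post-dosing, using RT-PCR with fluorescent labelling and capillary electrophoresis; the transfected constructs report exogenous NR-GAL4 chimera activity, fitted upward against DMSO.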

[3] = biological target: Bile acid receptor (Homo sapiens) (UniProt Q96RI1); experiment: ATG_FXR_TRANS: Attagene TRANS-FACTORIAL HepG2 Assay for Farnesoid X Receptor (FXR) (AID 2282979; active = hit-call score of the fitted dose curve at least 0.9, where 1 is the maximum;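 note: hits raise reporter mRNA above DMSO so AC50 marks FXR activation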); details: HepG2 Attagene TRANS FXR-GAL4 reporter transcription
In short: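 HepG2 cells were transiently transfected with GAL4-UAS reporters driven by chimeric NR-Gal4 proteins and dosed for 24 h. Reporter mRNA was quantified by RT-PCR, fluorescent labelling, HpaI digestion and capillary electrophoresis, with gain of signal scored versus DMSO.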

[4] = biological target: Oxysterols receptor LXR-alpha (Homo sapiens) (UniProt Q13133); experiment: ATG_LXRa_TRANS: Attagene TRANS-FACTORIAL HepG2 Assay for human Liver X Receptor alpha (LXRa) (AID 2282980; active = hit-call score of the fitted dose curve at least 0.9, where 1 is the maximum); details: HepG2 Attagene TRANS reporter, LXRa transactivation
In short: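 HepG2 cells transiently transfected with GAL4-UAS reporter units for chimeric NR-Gal4 proteins, exposed to chemicals for 24 h. Reporter mRNA quantified by RT-PCR and capillary electrophoresis; gain of signal fitted relative to DMSO.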

[5] = biological target: Oxysterols receptor LXR-beta (Homo sapiens) (UniProt P55055); experiment: ATG_LXRb_TRANS: Attagene TRANS-FACTORIAL HepG2 Assay for human Liver X Receptor beta (LXRb) (AID 2282981; active = hit-call score of the fitted dose curve at least 0.9, where 1 is the maximum); details: HepG2 Attagene TRANS GAL4-LXRb reporter, mRNA
In short: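 HepG2 cells transiently transfected with GAL4-UAS reporter units for chimeric NR-Gal4 proteins, dosed for 24 h. Reporter transcripts measured by RT-PCR and capillary electrophoresis; gain-of-signal fitting relative to DMSO.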

[6] = ATG_M_06_TRANS: Attagene TRANS-FACTORIAL HepG2 Assay for M06 Transcription Factor (Internal Marker) (AID 2282983; active = hit-call score of the fitted dose curve at least 0.9, where 1 is the maximum;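 note: reporter transcript level by RT-PCR then capillary electrophoresis fluorescence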); details: HepG2 Attagene TRANS M06 internal marker reporter
In short: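 HepG2 cells transiently transfected with GAL4-UAS multiple reporter units, dosed 24 h. Reporter RNA reverse-transcribed, PCR-amplified, 6-FAM-labeled, HpaI-digested and quantified by capillary electrophoresis; this internal-marker signal fitted upward relative to DMSO.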

[7] = biological target: Nuclear receptor subfamily 4 group A member 2 (Homo sapiens) (UniProt P43354); experiment: ATG_NURR1_TRANS: Attagene TRANS-FACTORIAL HepG2 Assay for human Nuclear Receptor Related Protein 1 (NURR1) (AID 2282985; active = hit-call score of the fitted dose curve at least 0.9, where 1 is the maximum); details: HepG2 Attagene TRANS reporter, mRNA readout
In short: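 HepG2 cells transiently transfected with NURR1-Gal4 chimera and GAL4-UAS reporter units; after 24 hr compound exposure, reporter mRNA quantified by RT-PCR and capillary electrophoresis; gain of signal fitted against DMSO.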

[8] = biological target: Transcriptional activator Myb (Homo sapiens) (UniProt P10242); experiment: ATG_Myb_CIS: Attagene CIS-FACTORIAL HepG2 Assay for human Myeloblastosis (Myb) Proto-Oncogene Transcription Factor (AID 2282986); details: HepG2 Attagene CIS-FACTORIAL Myb reporter transcription; actives raise or lower the signal
In short: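 Fluorescence signals from capillary electrophoresis of RT-PCR-amplified reporter cDNA give the read-out. Cells: HepG2 transfected with multiple cis-regulated reporter units. Exposure lasts 24 hours; DMSO defines baseline for gain or loss of signal.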

[9] = biological target: Nuclear respiratory factor 1 (Homo sapiens) (UniProt Q16656); experiment: ATG_NRF1_CIS: Attagene CIS-FACTORIAL HepG2 Assay for human Nuclear Respiratory Factor 1 (NRF1) Orphan Gene (AID 2282987); details: HepG2 NRF1 cis-element reporter, Attagene multiplex; actives raise or lower the signal
In short: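 Transcriptional reporter readout, one component of a 52-endpoint multiplexed HepG2 panel. Exposure 24 h; mRNA detected via RT-PCR and fluorescent capillary electrophoresis; fitting in both directions against DMSO.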

[10] = ATG_NFI_CIS: Attagene CIS-FACTORIAL HepG2 Assay for human Nuclear Factor I (NFI) (AID 2282989); details: HepG2 cis-regulatory reporter, NFI response element transcription; actives raise or lower the signal
In short: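 After transient transfection of HepG2 with cis-promoter reporter constructs and 24 h dosing, RNA is reverse-transcribed, amplified, 6-FAM end-labelled and HpaI-digested before capillary analysis. Bidirectional curve fitting against DMSO.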

[11] = ATG_NF_kB_CIS: Attagene CIS-FACTORIAL HepG2 Assay for human Nuclear Factor Kappa B (NF-kB) (AID 2282991); details: HepG2 Attagene cis-factorial NF-kB reporter mRNA; actives raise or lower the signal
In short: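 HepG2, transient multi-reporter transfection, cis promoter elements (endogenous TFs). 24 h exposure. Total RNA → RT → PCR → 6-FAM label → HpaI → CE. Gain/loss vs DMSO.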

[12] = ATG_NRF2_ARE_CIS: Attagene CIS-FACTORIAL HepG2 Assay for human Nuclear Factor Erythroid 2 Related Factor 2 (NFR2) response to Antioxidant Response Elements (ARE) (AID 2282992); details: HepG2 Attagene ARE/NRF2 reporter, transcription factor activity; actives raise or lower the signal
In short: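 HepG2 cells transiently transfected with multiplexed cis-regulated reporter transcription units measure endogenous transcription factor activity. Reporter mRNA at 24 h is quantified by RT-PCR, fluorescent labelling and capillary electrophoresis, with bidirectional fitting relative to DMSO.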

[13] = ATG_Oct_MLP_CIS: Attagene CIS-FACTORIAL HepG2 Assay for human Octamer-Binding Transcription Factor (Oct) (AID 2282993); details: HepG2 Attagene cis-factorial Oct reporter, mRNA; actives raise or lower the signal
In short: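 Cells of the HepG2 line express promoter-controlled reporter sequences whose mRNA levels, after 24 h treatment, are measured by RT-PCR and capillary electrophoresis. Increases and decreases are scored relative to DMSO.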

[14] = biological target: Cellular tumor antigen p53 (Homo sapiens) (UniProt P04637); experiment: ATG_p53_CIS: Attagene CIS-FACTORIAL HepG2 Assay for human p53 Transcription Factor (AID 2282994); details: HepG2 p53 cis-element reporter, Attagene mRNA; actives raise or lower the signal
In short: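 HepG2 cells transiently transfected with multiplexed cis-regulated reporter transcription units read endogenous TF activity. After 24 h compound exposure, reporter mRNA was quantified by RT-PCR, fluorescent labelling, HpaI digestion and capillary electrophoresis; bidirectional fits versus DMSO baseline.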

[15] = BSK_3C_TissueFactor: BioMAP Diversity Plus: 3C Assay for Tissue Factor Biomarker Activity (AID 2282997); details: BioMAP 3C HUVEC, tissue factor biomarker readout; actives raise or lower the signal
In short: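 HUVEC were treated 24 h, then surface tissue factor measured by ELISA and fitted bidirectionally against DMSO. Parallel SRB total-protein staining assessed overt cytotoxicity at the same time point.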

[16] = BSK_3C_uPAR: BioMAP Diversity Plus: 3C Assay for Urokinase-type plasminogen activator receptor (uPAR) Biomarker Activity (AID 2282998); details: BioMAP 3C HUVEC, uPAR biomarker ELISA; actives raise or lower the signal
In short: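 Endothelial primary cells of human umbilical vein origin received test chemical; 24 h later uPAR was assayed by ELISA. Fitting was bidirectional, DMSO as negative control.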

[17] = BSK_3C_VCAM1: BioMAP Diversity Plus: 3C Assay for Vascular cell adhesion molecule 1 (VCAM1) Biomarker Activity (AID 2282999); details: BioMAP 3C HUVEC, VCAM1 ELISA, cytokine-stimulated; actives raise or lower the signal
In short: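 Human umbilical vein endothelial cells (3C system), biomarker read by ELISA 24 h after dosing; bidirectional fit against DMSO baseline. Cytotoxicity tracked by SRB total-protein staining in parallel cultures at biomarker time.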

[18] = biological target: Hepatocyte nuclear factor 4-alpha (Homo sapiens) (UniProt P41235); experiment: ATG_HNF4a_TRANS: Attagene TRANS-FACTORIAL HepG2 Assay for human Hepatocyte Nuclear Factor 4 alpha (HNF4a) (AID 2282982; active = hit-call score of the fitted dose curve at least 0.9, where 1 is the maximum); details: HepG2 HNF4a transactivation reporter, mRNA readout
In short: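 HepG2 cells transiently transfected with HNF4a-Gal4 chimera and GAL4-UAS reporter units, dosed for 24 h. Reporter mRNA measured by RT-PCR, fluorescent primer extension and capillary electrophoresis; gain-of-signal fitted relative to DMSO.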

[19] = ATG_M_32_TRANS: Attagene TRANS-FACTORIAL HepG2 Assay for M32 Transcription Factor (Internal Marker) (AID 2282984; active = hit-call score of the fitted dose curve at least 0.9, where 1 is the maximum;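 note: transcript level of a background control reporter unit measured by RT-PCR and capillary electrophoresis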); details: HepG2 Attagene TRANS M32 internal marker reporter
In short: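 HepG2 cells transiently transfected with GAL4-UAS reporter units, dosed for 24 hours. Reporter mRNA quantified by RT-PCR, 6-FAM labelling, HpaI digestion and capillary electrophoresis; internal-marker signal fitted upward relative to DMSO.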

[20] = biological target: Myc proto-oncogene protein (Homo sapiens) (UniProt P01106); experiment: ATG_Myc_CIS: Attagene CIS-FACTORIAL HepG2 Assay for human Myelocytomatosis (Myc) Proto-Oncogene Transcription Factor (AID 2282990); details: HepG2, Attagene cis-reporter transcription factor activity; actives raise or lower the signal
In short: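 Read-out: fluorescent reporter mRNA fragments resolved by capillary electrophoresis after RT-PCR. Human HepG2 liver cells carried transfected cis-element reporter units and were dosed for 24 h. Gain or loss of signal fitted relative to DMSO baseline.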

Measured: AC50

Sequence of Bile acid receptor (Homo sapiens) (Q96RI1 whole entry, looked up, the tested form may be a part): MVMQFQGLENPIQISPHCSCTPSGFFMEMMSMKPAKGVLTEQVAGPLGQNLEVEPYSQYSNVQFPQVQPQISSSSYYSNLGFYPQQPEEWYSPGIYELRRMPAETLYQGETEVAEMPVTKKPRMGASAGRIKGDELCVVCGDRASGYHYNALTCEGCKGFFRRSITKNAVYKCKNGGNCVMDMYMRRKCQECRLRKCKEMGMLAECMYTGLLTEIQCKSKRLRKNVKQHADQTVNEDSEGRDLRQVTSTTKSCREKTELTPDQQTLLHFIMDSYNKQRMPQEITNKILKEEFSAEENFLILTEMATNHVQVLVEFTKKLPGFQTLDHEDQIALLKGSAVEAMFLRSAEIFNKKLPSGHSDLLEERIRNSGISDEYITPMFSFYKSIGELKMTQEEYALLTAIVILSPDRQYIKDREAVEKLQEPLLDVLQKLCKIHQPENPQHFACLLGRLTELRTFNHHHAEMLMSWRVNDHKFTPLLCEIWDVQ
Sequence of Transcriptional activator Myb (Homo sapiens) (P10242 whole entry, looked up): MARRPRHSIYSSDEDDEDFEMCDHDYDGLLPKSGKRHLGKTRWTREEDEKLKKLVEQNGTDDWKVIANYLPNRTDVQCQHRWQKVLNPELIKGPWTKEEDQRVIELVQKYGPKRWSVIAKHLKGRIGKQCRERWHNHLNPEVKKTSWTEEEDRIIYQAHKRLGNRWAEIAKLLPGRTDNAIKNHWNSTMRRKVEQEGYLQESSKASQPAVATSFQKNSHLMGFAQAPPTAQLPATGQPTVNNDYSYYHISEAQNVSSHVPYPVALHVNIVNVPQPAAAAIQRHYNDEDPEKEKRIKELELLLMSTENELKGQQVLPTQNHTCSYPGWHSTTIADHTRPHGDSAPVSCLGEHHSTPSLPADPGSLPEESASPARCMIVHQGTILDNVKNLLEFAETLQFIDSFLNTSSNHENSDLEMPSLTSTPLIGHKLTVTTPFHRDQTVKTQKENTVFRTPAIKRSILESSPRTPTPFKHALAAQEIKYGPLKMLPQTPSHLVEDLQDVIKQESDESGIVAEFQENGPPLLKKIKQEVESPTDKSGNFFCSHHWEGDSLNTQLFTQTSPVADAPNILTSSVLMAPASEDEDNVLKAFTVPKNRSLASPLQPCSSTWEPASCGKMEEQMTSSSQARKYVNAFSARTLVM
Sequence of Myc proto-oncogene protein (Homo sapiens) (P01106 whole entry, looked up, the tested form may be a part): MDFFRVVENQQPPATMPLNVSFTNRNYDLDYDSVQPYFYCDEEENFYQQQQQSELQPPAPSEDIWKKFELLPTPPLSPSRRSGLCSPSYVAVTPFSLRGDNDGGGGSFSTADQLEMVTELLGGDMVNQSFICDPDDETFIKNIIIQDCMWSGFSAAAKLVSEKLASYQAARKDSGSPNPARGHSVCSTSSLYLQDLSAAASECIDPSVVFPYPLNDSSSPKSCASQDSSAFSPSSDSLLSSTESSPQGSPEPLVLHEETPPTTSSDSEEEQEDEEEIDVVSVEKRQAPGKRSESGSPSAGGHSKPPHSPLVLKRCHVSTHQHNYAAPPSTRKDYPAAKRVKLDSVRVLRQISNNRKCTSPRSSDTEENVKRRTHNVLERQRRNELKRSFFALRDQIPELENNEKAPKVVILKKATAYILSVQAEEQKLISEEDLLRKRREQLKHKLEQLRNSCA
Sequence of Cellular tumor antigen p53 (Homo sapiens) (P04637 whole entry, looked up): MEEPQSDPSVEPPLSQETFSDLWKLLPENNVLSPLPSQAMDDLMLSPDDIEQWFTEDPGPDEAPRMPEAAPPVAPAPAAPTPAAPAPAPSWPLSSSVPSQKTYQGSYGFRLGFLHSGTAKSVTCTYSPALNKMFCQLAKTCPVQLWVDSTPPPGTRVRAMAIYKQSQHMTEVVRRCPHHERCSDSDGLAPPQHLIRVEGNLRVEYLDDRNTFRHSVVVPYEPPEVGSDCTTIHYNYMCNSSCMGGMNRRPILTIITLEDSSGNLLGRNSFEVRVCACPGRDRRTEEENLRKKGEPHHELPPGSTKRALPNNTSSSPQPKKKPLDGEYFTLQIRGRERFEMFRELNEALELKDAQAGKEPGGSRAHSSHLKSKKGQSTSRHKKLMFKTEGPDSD
Sequence of Oxysterols receptor LXR-alpha (Homo sapiens) (Q13133 whole entry, looked up, the tested form may be a part): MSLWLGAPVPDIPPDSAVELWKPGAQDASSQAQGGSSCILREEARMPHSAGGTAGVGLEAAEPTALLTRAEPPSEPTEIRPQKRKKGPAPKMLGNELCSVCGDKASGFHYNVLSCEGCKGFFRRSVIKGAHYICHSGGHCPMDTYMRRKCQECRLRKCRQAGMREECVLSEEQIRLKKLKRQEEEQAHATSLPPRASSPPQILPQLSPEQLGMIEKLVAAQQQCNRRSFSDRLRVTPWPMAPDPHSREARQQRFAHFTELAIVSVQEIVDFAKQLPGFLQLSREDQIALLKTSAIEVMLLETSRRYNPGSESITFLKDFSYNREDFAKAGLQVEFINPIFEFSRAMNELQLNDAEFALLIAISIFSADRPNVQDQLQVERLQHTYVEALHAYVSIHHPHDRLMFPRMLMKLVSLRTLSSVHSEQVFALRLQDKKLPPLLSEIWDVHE
Sequence of Oxysterols receptor LXR-beta (Homo sapiens) (P55055 whole entry, looked up, the tested form may be a part): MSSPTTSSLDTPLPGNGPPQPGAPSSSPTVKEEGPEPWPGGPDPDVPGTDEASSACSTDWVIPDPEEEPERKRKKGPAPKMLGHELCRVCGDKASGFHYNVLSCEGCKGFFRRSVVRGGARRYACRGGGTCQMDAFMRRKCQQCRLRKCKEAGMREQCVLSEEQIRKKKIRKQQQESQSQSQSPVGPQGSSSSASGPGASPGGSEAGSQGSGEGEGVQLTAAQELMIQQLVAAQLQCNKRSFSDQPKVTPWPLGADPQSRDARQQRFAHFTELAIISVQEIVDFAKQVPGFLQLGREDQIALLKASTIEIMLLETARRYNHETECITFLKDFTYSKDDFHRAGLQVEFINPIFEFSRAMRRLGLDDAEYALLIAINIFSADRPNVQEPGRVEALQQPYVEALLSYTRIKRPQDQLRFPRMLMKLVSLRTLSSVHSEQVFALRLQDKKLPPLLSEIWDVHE
Sequence of Estrogen-related receptor gamma (Homo sapiens) (P62508 whole entry, looked up, the tested form may be a part): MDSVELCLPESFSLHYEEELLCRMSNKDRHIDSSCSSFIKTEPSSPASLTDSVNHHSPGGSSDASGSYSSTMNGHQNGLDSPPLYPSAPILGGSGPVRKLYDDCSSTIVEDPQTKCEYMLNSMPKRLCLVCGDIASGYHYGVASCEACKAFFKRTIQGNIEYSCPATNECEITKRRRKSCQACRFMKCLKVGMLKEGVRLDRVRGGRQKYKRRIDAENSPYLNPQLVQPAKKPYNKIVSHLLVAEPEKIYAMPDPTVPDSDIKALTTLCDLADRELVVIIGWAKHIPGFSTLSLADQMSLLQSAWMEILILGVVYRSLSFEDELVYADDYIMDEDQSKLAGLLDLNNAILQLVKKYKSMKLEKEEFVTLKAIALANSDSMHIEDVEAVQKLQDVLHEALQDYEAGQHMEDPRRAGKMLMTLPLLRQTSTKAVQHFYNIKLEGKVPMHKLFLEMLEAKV
Sequence of Nuclear respiratory factor 1 (Homo sapiens) (Q16656 whole entry, looked up): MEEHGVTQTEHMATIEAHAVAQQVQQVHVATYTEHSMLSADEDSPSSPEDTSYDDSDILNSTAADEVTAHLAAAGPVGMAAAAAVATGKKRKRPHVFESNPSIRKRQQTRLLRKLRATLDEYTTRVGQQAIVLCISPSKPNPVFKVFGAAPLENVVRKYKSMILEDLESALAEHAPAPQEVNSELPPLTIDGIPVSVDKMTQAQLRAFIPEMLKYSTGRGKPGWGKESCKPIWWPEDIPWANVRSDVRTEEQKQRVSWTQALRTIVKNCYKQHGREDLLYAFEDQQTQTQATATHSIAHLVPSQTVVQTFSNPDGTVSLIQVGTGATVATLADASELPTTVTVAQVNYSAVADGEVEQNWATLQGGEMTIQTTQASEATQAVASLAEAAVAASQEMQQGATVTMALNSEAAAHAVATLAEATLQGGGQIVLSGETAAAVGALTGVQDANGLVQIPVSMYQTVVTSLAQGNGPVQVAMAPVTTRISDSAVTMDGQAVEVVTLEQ
Sequence of Glucocorticoid receptor (Homo sapiens) (P04150 whole entry, looked up, the tested form may be a part): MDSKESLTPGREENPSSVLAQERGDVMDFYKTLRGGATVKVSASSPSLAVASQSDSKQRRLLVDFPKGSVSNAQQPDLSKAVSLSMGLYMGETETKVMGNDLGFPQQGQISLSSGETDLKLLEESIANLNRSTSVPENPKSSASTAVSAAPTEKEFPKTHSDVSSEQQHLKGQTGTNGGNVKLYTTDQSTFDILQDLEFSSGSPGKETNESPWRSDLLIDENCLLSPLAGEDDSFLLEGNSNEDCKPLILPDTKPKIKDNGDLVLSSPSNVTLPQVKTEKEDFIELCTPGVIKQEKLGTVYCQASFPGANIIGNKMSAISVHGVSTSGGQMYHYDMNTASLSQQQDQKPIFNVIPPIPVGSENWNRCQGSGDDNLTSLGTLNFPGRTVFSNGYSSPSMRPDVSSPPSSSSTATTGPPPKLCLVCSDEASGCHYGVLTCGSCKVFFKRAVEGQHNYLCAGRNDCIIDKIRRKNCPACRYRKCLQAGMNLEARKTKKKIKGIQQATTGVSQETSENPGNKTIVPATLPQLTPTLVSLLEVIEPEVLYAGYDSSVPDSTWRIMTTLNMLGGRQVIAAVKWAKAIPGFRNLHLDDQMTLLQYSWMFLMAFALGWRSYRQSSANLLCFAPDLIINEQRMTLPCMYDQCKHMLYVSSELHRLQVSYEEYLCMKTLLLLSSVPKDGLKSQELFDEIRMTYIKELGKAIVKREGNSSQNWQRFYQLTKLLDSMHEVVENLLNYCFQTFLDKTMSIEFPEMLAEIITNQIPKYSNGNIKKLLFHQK

O=C(O)C(F)(OC(F)(F)C(F)(OC(F)(F)C(F)(OC(F)(F)C(F)(F)C(F)(F)F)C(F)(F)F)C(F)(F)F)C(F)(F)F (stereo not drawn)
not listed: [18] | [19] | [20]
inactive: all other assays above

CC(Cc1ccc(O)c(O)c1)C(C)Cc1ccc(O)c(O)c1 (stereo not drawn)
active: [7] 57.1 µM | [11] 55.3 µM | [12] 22.8 µM
not listed: [5] | [10] | [13] | [15] | [16] | [17] | [20]
inactive: all other assays above

CCN(Cc1cccc(S(=O)(=O)O)c1)c1ccc(C(=C2C=CC(=[N+](CC)Cc3cccc(S(=O)(=O)O)c3)C=C2)c2ccc(O)cc2S(=O)(=O)[O-])cc1
inactive: [1] | [3] | [4] | [5] | [19] | [7] | [8] | [9] | [10] | [11] | [12]

CC/C=C\CCOC(C)=O
not listed: [10] | [13] | [15] | [16] | [17] | [18]
inactive: all other assays above

FC1CC(F)(F)C(F)(F)C1(F)F (stereo not drawn)
not listed: [6] | [7] | [18]
inactive: all other assays above

CCO[Si](CCC(F)(F)C(F)(F)C(F)(F)C(F)(F)C(F)(F)C(F)(F)F)(OCC)OCC
not listed: [10] | [20]
inactive: all other assays above

O=C(O)C(F)(F)C(F)(F)C(F)(F)F
not listed: [10] | [13]
inactive: all other assays above

FC(F)(F)C(F)(F)C(F)(F)N(C(F)(F)C(F)(F)C(F)(F)F)C(F)(F)C(F)(F)C(F)(F)F
not listed: [2] | [5] | [7]
inactive: all other assays above

O=C(Cl)C(F)(F)C(F)(F)C(F)(F)C(F)(F)C(F)(F)C(F)(F)C(F)(F)C(F)(F)F
inactive: [1] | [2] | [3] | [18] | [6] | [19] | [8] | [9] | [10] | [20] | [11] | [15] | [16] | [17]
active: [7] 24.9 µM | [12] 15.8 µM | [13] 47.1 µM | [14] 54.3 µM | [15] 53.4 µM | [16] 30 µM and 46 µM

O=C(O)C(F)(F)C(F)(F)C(F)(F)C(F)(F)C(F)(F)C(F)(F)C(F)(F)C(F)(F)C(F)(F)C(F)F
inactive: [1] | [3] | [18] | [6] | [19] | [8] | [9] | [10] | [11] | [13] | [14] | [15] | [16] | [17]
active: [4] 50 µM | [5] 78 µM | [7] 28.2 µM | [12] 26.3 µM | [17] 45.2 µM

CC/C=C\CCOC(=O)c1ccccc1
not listed: [3] | [6] | [10] | [15] | [16] | [17]
inactive: all other assays above

C=C(C)C(=O)OCC(F)(F)C(F)(F)C(F)(F)F
not listed: [18] | [20]
inactive: all other assays above

Cc1cc(C)cc(O)c1
not listed: [3] | [6] | [7] | [11] | [15] | [16] | [17] | [19]
inactive: all other assays above

CC(C)(C)C(=O)CC(=O)C(F)(F)C(F)(F)C(F)(F)F
not listed: [4] | [13] | [18] | [20]
inactive: all other assays above

O=S(=O)(OCCOC(F)(F)F)C(F)(F)F
not listed: [10]
inactive: all other assays above

Source: PubChem BioAssay (EPA / NIEHS)
